A selection: hits, their analogues and other compounds. The true share with any hit is near 1.6%.
KCNQ2 inh: KCNQ2 (rat) channel inhibition. O88943. CHO-K1 KCNQ2, FluxOR thallium flux, 20 min; active compounds read low. B-score at 10 µM. 310,000 compounds, 1.1% hits. AID 2156;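 active = fluorescence ratio B-score at most minus 3 library SDs, with starting brightness B-score within 2 library SDs, cut at about -5.5 in these data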
KCNQ2 enhance: KCNQ2 (rat) channel potentiation | O88943 | CHO-K1 KCNQ2, FluxOR thallium flux fluorescence; active compounds read high | B-score at 10 µM | 310,000 compounds, 0.54% hits | AID 2239;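 active = fluorescence ratio B-score at least 3 SD of library B-scores, with initial fluorescence B-score within 3 of them, cut at about 5.3 in these data; same plate scores as AID 2156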;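 note: B-score of peak minus minimum over baseline fluorescence ratio after K+ and Tl+ stimulus; positive B-score means potentiation of KCNQ2 with more thallium influx and brighter signal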
* marks the source's active call; other numbers are inactive results; i = inactive; nt = no result given.

SMILES	KCNQ2 inh	KCNQ2 enhance
Oc1c(Br)cc(Br)cc1C=NCc1ccc(F)cc1	i	11*
O=C(Oc1ccccc1)c1cccc2cccc(C(=O)Oc3ccccc3)c12	-5.8*	-5.8
O=C(NC(=S)N1CCOCC1)c1cc2ccccc2o1	i	nt
CN(Cc1ccccc1)C(NC(=O)c1ccccc1)C(Cl)(Cl)Cl (configuration not stated)	-5.8*	-5.8
CN(C)S(=O)(=O)c1ccc(C(=O)Nc2cc3c(cc2C(=O)O)OCCCO3)cc1	i	nt
Cc1nnnn1/C(=C\c1ccccc1)C(=O)OCC(=O)NC1CCCCC1	-6*	-6
CN1/C(=C\C=C(/C#N)C(=O)Nc2ccc(Cl)cc2)C(C)(C)c2ccccc21	i	nt
Cc1ccc(OCC(=O)NCCNC(=O)c2cccnc2)cc1C	i	0.21
O=C(CNC(=O)c1ccccc1)OCC(=O)N1N=C(c2ccc(Cl)cc2)CC1c1ccco1 (configuration not stated)	i	nt
CC1Cc2ccccc2N1C(=S)NC(=O)c1ccco1 (configuration not stated)	i	3.1
CC(=O)NCCC(=O)N(Cc1ccccc1)c1nc2c(C)cccc2s1	i	nt
N/C(=N\NS(=O)(=O)c1ccccc1Cl)c1ccccn1	i	0.73
CCc1ccccc1N(CC(=O)NC1CCCC1)C(=O)CNC(=O)c1cccs1	i	0.51
C=CSc1sc(Cl)c(N2CCOCC2)c1[N+](=O)[O-]	i	nt
CCOC(=O)c1c(NC(=O)C2c3ccccc3Oc3ccccc32)sc(C(C)=O)c1C	-5.7*	-5.7
COc1cc(C=O)ccc1OCC(=O)Nc1cccc(S(=O)(=O)N(C)c2ccccc2)c1	-8.3*	-8.3
Cc1c(CCOC(=O)CC23CC4CC(CC(C4)C2)C3)sc[n+]1Cc1ccccc1	-5.6*	-5.6
N#CC(Cc1ccccc1OC(F)F)c1nc2ccccc2[nH]1 (configuration not stated)	i	nt
CCOC(=O)C1CCN(C(c2cc3c(C)ccc(C)c3[nH]c2=O)c2nnnn2C2CCCCC2)CC1 (configuration not stated)	i	nt
Cc1cccc(C)c1OCc1cc(C(=O)N2CCN(c3ccccc3)CC2C)no1 (configuration not stated)	-7.1*	-7.1
CCn1ncc(Cl)c1C(=O)Nc1cc([N+](=O)[O-])ccc1OC	i	1.4
CC(C)Cn1c(-c2ccco2)csc1=Nc1cccnc1	-6.3*	-6.3
NS(=O)(=O)c1ccc(CCNC(=O)c2cc([N+](=O)[O-])ccc2N2CCCCC2)cc1	i	nt
CC(C)/C(=N/Nc1ccccc1[N+](=O)[O-])c1ccccc1	-6.4*	-6.4
CC(CNC(=O)CN1C(=O)COc2ccc(S(=O)(=O)N3CCCCC3)cc21)c1ccccc1 (configuration not stated)	i	4.7
SMILES	KCNQ2 inh	KCNQ2 enhance
CCN(CC)S(=O)(=O)c1cccc(C(=O)OCC(=O)NCc2ccccc2OC)c1	-6.5*	-6.5
CCCCS(=O)(=O)N1CCCC(C(=O)Nc2ccc3c(c2)CCC3)C1 (configuration not stated)	i	nt
CC1(C)CC2CC(C)(CN2C(=S)Nc2ccccc2)C1 (configuration not stated)	i	nt
O=C(Oc1ccc(C(=S)N2CCOCC2)cc1)c1ccccc1[N+](=O)[O-]	i	nt
CC(=O)N1CCN(C(=O)c2ccc(OC3CCN(CCc4ccccc4)CC3)cc2)CC1	i	0.04
CCCCSc1nnc([C@@H]2CCCN2C(=O)OC(C)(C)C)o1	i	nt
Cc1ccccc1C1c2[nH]c3ccccc3c2C[C@H]2C(=O)N(c3ccccc3C(=O)NCCCN3CCOCC3)C(=O)N12 (some centres not stated)	i	nt
O=C(NCc1cccnc1)c1ccc(-c2cc(Cl)ccc2Cl)o1	-6.8*	-6.8
Oc1ccc(/C=N/n2c(C3CCCCC3)n[nH]c2=S)c(O)c1	i	nt
Cc1ccc(O)c(C(=O)c2cnc(/N=C(\N)N(C)C)nc2)c1	i	0.3
Cc1[nH]c(C)c(S(=O)(=O)N2CCN(c3ccc(Cl)cc3)CC2)c1C(=O)N1CCCC1	i	0.58
Cc1ccc(C(=O)Nc2cc(Cl)ccc2Oc2ccccc2)cc1[N+](=O)[O-]	-6.1*	-6.1
O=C(NC1CCN(C(=O)Nc2ccc(F)cc2)CC1)c1ccc(F)cc1	i	0.74
CC(NC(=O)[C@H](Cc1c[nH]c2ccccc12)NC(=O)[C@@H]1Cc2ccccc2CN1)c1ccccc1 (some centres not stated)	-5.9*	-5.9
O=C(Cn1nc(-c2ccccc2)nc1-c1ccccc1)OC1CCCCC1	-6.1*	-6.1
COc1cc(OC)cc(C(=O)NC(C(=O)N2CCc3ccccc3C2)C(C)C)c1 (configuration not stated)	i	nt
CC1CCCN(C(C(=O)Nc2ccc3c(c2)OCCO3)c2ccccc2)C1 (configuration not stated)	i	nt
CCCN(CC(=O)Nc1ccccc1C)C(=O)c1ccc(NC2CC2)c([N+](=O)[O-])c1	i	0.21
O=c1c2ccccc2sn1-c1ccccc1	i	nt
O=C(CSc1ncnc2scc(-c3ccccc3)c12)N1CCN(c2ccccc2F)CC1	-6.2*	-6.2
COc1ccc(Br)cc1-c1nc(C)c(C(C)=O)n1O	-7.2*	-7.2
O=C(CCn1ccnc1)Nc1ccc2ccccc2c1	i	nt
COC(=O)c1[nH]c(C)c(/C(O)=C2\C(=O)C(=O)N(CCN3CCOCC3)C2c2ccco2)c1C (configuration not stated)	i	nt
CC12CCC(=O)N1C(C(=O)NCCc1ccccc1)CS2 (configuration not stated)	i	nt
CCN=C1S/C(=C\c2cc(Br)c(O)c(OC)c2)C(=O)N1CC	i	nt
SMILES	KCNQ2 inh	KCNQ2 enhance
O=C(Nc1cc(C(F)(F)F)ccc1N1CCCCC1)c1cccc([N+](=O)[O-])c1	i	2.3
COc1ccc(CCNC(C(=O)Nc2cc(C)cc(C)c2)c2ccccc2)cc1 (configuration not stated)	-8.1*	-8.1
Cc1ccccc1NC(=O)CN1CCc2ccccc2C1	i	nt
Cc1cc(N/N=C/c2cccc([N+](=O)[O-])c2)nc(-n2nc(C)cc2C)n1	i	1.6
Cc1ccc(NS(=O)(=O)c2ccccc2Cl)c2c1CC(C)(C)O2	-6*	-6
CS(=O)(=O)Nc1nnc(SCC(=O)N(c2ccccc2)c2ccccc2)s1	i	0.47
O=C1Nc2ccc3sc4ccccc4c3c2C1=O	i	0.02
Cc1ccc(-n2nc3c(=O)n(C(C)C(=O)NCc4ccccc4Cl)nc(C)c3c2C)cc1 (configuration not stated)	-8.1*	-8.1
CN(Cc1ccccc1)C(=S)NC(=O)c1cccs1	i	2.2
N#Cc1c(Cc2cccc3ccccc23)nn(CCO)c1N	i	1.8
CCC/C=C(\CCC)C(NC(=O)c1ccc(C(=O)OC)cc1)c1ccc(C(=O)OC)cc1 (configuration not stated)	-7.2*	-7.2
